# Source: PubChem
# In the library only some 9.9% were active in any assay of this set; here they are far more common.
# KDM4E inh: qHTS Assay for Inhibitors of Human Jumonji Domain Containing 2E (JMJD2E) | AID 2147, 2009 | 1.6% of 230,000 active | Potency, µM (highest dose often 57.1 µM), without a hit: top-dose activity change, negative = inhibition, most hits filed as inhibitors | Lysine-specific demethylase 4E (Homo sapiens), B2RXH2 | JMJD2E catalytic domain, FDH-coupled NADH fluorescence (FDH is formaldehyde dehydrogenase);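 also: 0% = wells with enzyme and -100% = buffer wells without enzyme; nearly all actives have a fitted effect of over 50% in size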
# Target sequence (B2RXH2 1-337 limits assumed): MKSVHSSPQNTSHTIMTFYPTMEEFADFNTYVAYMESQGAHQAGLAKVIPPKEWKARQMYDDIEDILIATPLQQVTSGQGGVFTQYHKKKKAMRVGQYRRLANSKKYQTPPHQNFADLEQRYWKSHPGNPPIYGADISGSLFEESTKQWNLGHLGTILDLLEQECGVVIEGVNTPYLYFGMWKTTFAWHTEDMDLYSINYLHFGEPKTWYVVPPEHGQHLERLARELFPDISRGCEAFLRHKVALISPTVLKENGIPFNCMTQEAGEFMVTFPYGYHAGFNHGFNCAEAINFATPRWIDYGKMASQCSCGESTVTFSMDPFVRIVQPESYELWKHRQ
# HPGD block: qHTS Assay for Inhibitors of HPGD (15-Hydroxyprostaglandin Dehydrogenase) | AID 894, 2007 | purified HPGD, NADH fluorescence kinetic, PGE2 substrate | Potency, µM, without a hit: at the top dose activity change, negative = inhibition, usual class: inhibitors | 4.3% of 150,000 active; active = well fitted inhibition curve with a large enough effect, not every such curve was filed as active; inconclusive = small, poorly fitted or top-dose-only effect, or another doubt; inactive = no such curve, though single readings can be large or run the other way
#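 NADH formation kinetics: reaction with 30 uM PGE2 and 1 mM NAD+ (final), 20 nM enzyme, Tris-HCl pH 8 with Tween 20, after 15 min compound preincubation at room temperature. Fluorescence change, last versus first of five reads.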
# Tau fluor counter: Counterscreen qHTS for Inhibitors of Tau Fibril Formation, Fluorescence Polarization; tau K18 P301L Alexa594 fluorescence, heparin fibrillization; Potency, µM (top dose mostly 57.7 µM), for the others: at the highest dose activity change, negative = decrease; 0.93% of 280,000 active; AID 1463, 2008; also: nearly all actives have a fitted effect of over 55% in size
#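 Human K18 P301L tau (15 uM unlabeled plus 0.24 uM Alexa 594-labeled, final) in 100 mM sodium acetate pH 7 was mixed with compound and 20 uM heparin and incubated 6 hr at 37 C.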
# Tau FP inhib: qHTS for Inhibitors of Tau Fibril Formation, Fluorescence Polarization | Microtubule-associated protein tau (Homo sapiens), P10636 | 0.39% of 280,000 active | K18 P301L tau heparin fibrillization, Alexa594 FP, 6 h | Potency, µM (top dose mostly 57.7 µM), inactives show top-dose activity, negative = inhibition, hits mostly inhibitors; also: nearly all actives have a fitted effect of over 55% in size
# Target sequence (P10636 561-689 P618L limits assumed): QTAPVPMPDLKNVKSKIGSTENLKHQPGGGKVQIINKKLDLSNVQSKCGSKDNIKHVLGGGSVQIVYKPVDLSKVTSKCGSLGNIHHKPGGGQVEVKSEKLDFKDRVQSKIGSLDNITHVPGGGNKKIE
#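 Compound effects on tau fibrillization are measured by Alexa 594 fluorescence polarization (ex 555, em 632 nm). K18 P301L tau is used at 15 uM with 0.24 uM labeled tracer, and 20 uM heparin induces aggregation over 6 hr at 37 C.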
# ALDH1A1 block: qHTS Assay for Inhibitors of Aldehyde Dehydrogenase 1 (ALDH1A1) | Purified ALDH1A1, NADH fluorescence, propionaldehyde substrate | Potency, µM (top dose mostly 75.3 µM), without a hit: top-dose activity, negative = inhibition, hits mostly inhibitors | 7.3% of 220,000 active; active = well fitted inhibition curve with a large enough effect, not every such curve was filed as active; inconclusive = small, poorly fitted or top-dose-only effect, or another doubt; inactive = no such curve, though single readings can be large or run the other way;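 also: plate controls were no enzyme wells and a reference inhibitor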
# Tau fibril ThT: qHTS for Inhibitors of Tau Fibril Formation, Thioflavin T Binding; Microtubule-associated protein tau (Homo sapiens), P10636; recombinant tau K18 P301L (four-repeat tau fragment), heparin-induced fibrillization, ThT fluorescence; Potency, µM (highest dose often 57.4 µM), for inactives: at the highest dose activity, negative = inhibition, most hits filed as inhibitors; 2.1% of 270,000 active; AID 1460, 2008; also: nearly all actives have a fitted effect of over 55% in size
#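 Heparin-induced (20 uM) aggregation of recombinant human K18 P301L tau, 15 uM unlabeled with 0.24 uM labeled, pH 7 acetate buffer, 6 hr at 37 C with compound. Fibrils quantified by 30 uM ThT fluorescence after 1 hr ambient incubation.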
# * hit, by the source's call; ? = inconclusive; · = no result given; [ ] = dose if it differs, or a comment. Unless noted, calls follow the shape of the dose curve; as a rule, active = well fitted curve in the direction sought with a large enough effect; inconclusive = small, poorly fitted or top-dose-only effect, or another doubt; inactive = no such curve, though single readings can be large; an effect the other way counts as inactive or inconclusive. Unless noted, % is scaled to controls: 0 for no effect and ±100 for the full control effect; potency is read from the fitted curve at half-maximal effect.
SMILES,KDM4E inh,HPGD block,Tau fluor counter,Tau FP inhib,ALDH1A1 block,Tau fibril ThT
CCOC(=O)c1c(-c2ccccc2Cl)csc1NC(=O)CSc1nc(C)cc(=O)[nH]1,-2%,14µM*,8%,5%,8%,-3%
Clc1ccc(CN2CCN(/N=C/c3ccco3)CC2)cc1,-3%,·,-10%,1%,?,-5%
O=C1C(NS(=O)(=O)c2cccs2)=C(N2CCN(c3cccc(Cl)c3)CC2)C(=O)c2ccccc21,-17%,-14%,8.9µM*[quencher],?,3.2µM*,4µM*
CC(=O)c1cc(C(=O)Nc2ccccc2C(=O)O)oc1C,1%,?,2%,1%,0.71µM*,1%
CCCNC(=O)c1ccc2nc(-c3ccccc3)c(-c3ccccc3)nc2c1,?,?,-21%,-9%,?,-17%
CCC(=O)N1CCc2cc(Br)cc(S(=O)(=O)N3CCCC(C(=O)Nc4cccc(Cl)c4C)C3)c21 (stereo not given),·,·,-2%,-3%,·,10%
CCCCC(=O)NCCc1c(Cc2ccccc2)[nH]c2ccccc12,-24%,16µM*,?,?,?,-15%
CC(C)c1ccc(NC(=O)CCNS(=O)(=O)c2cccc3nonc23)cc1,-6%,-26%,-19%,-12%,25µM*,-2%
Cc1ccc2nc3sc(C(=O)NCc4ccco4)c(N)c3cc2c1,0%,-7%,-30%,-12%,7%,?
O=C(CSc1nnc(-c2ccc(F)cc2)o1)Nc1ccc(S(=O)(=O)N2CCCCCC2)cc1,5%,·,?,?,4%,8%
CCOc1ccccc1NC(=O)CSc1nnc(CC)c(CC)n1,·,·,-21%,-11%,·,-12%
COc1ccc(CCNC(=O)c2ccc(Cn3c(=O)[nH]c4cc(OC)c(OC)cc4c3=O)cc2)cc1OC,·,·,-27%,?,·,-16%
CCCCC(=O)NC(c1ccccc1OC)c1ccc2cccnc2c1O (stereo not given),?,·,10%,12%,·,·
CC1=NN(c2ccc(Cl)c(C(=O)O)c2)C(=O)/C1=C\c1ccc(-c2ccc(C(=O)O)cc2)o1,?,·,-10%,1%,26%,?
Cc1ccc(-n2nc(C(=O)N3CCN(c4ccccc4F)CC3)c3c4ccccc4n(C)c3c2=O)cc1,·,·,-9%,-11%,·,-4%
Cc1cc([N+](=O)[O-])nn1CC(=O)NNC(=S)Nc1ccc([N+](=O)[O-])cc1,5%,-20%,-17%,1%,22µM*,?
Cc1ccc2cc(C3CC(c4ccco4)=NN3S(C)(=O)=O)c(Cl)nc2c1 (stereo not given),-26%,·,1%,-4%,18µM*,-13%
CCc1cc(C(=O)Nc2sc(C)c(CC)c2C#N)no1,·,·,?,?,·,28µM*
CC(=O)Nc1ccc(Cl)c(C(N)=O)c1,0%,-1%,-4%,-11%,5%,0%
Cc1ccc(OCCNC(=O)C(=O)NCc2ccco2)cc1,-8%,·,-4%,-8%,14%,-8%
CN1CCN(c2ccc(Cl)cc2NS(=O)(=O)c2ccccc2Cl)CC1,-1%,-9%,-6%,2%,14µM*,1%
Cn1cccc1C(=O)Nc1nc(-c2ccccn2)cs1,?,28µM*,5%,3%,14µM*,6%
COCCNC(=O)CCCCCN1C(=O)CCC1=O,-3%,16µM*,-2%,7%,12%,-2%
Cc1ccc(C(=O)O/N=C\c2ccc(N3CCCCC3)c([N+](=O)[O-])c2)cc1,-2%,-16%,-17%,11%,1.4µM*,4.5µM*
COc1ccc(C(=O)/C(C#N)=N/Nc2cccc([N+](=O)[O-])c2)cc1,3%,·,?,5%,?,7.9µM*
CC1CN(C(=O)c2scc3c2OCCO3)CC(C)O1 (stereo not given),4%,-11%,4%,-1%,9%,4%
